Results on 2 molecules are retold here after ChEMBL document CHEMBL1961873, “Compounds: GSK PKIS; Assays: Nanosyn kinase panel” (2012).

Assay [1] addresses Protein kinase C gamma type (Homo sapiens) (UniProt P05129). As to conditions: at 1 µM.
Assay [2] deals with T1, Protein kinase C iota type (Homo sapiens) (UniProt P41743).
T1 sequence (whole entry): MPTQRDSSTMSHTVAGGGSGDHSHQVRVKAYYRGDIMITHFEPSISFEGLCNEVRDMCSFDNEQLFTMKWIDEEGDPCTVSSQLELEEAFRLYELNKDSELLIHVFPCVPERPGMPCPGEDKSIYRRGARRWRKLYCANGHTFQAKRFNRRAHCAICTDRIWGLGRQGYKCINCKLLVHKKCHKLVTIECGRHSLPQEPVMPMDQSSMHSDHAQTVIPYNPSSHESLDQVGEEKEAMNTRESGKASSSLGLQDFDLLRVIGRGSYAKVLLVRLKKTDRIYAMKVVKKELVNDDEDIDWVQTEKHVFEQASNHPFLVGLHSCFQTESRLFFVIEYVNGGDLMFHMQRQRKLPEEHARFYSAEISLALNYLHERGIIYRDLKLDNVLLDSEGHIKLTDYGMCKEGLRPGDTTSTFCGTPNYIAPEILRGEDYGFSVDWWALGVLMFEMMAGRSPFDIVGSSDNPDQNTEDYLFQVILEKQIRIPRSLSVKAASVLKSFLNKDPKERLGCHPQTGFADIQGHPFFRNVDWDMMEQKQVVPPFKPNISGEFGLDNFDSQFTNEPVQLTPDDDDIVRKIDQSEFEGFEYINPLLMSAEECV
Conditions: at 0.1 µM.

Assay [3] addresses T1, Protein kinase C iota type (Homo sapiens). As to conditions: at 1 µM.
For assay [4], the target named is Protein kinase C theta type (Homo sapiens) (UniProt Q04759). As to conditions: at 0.1 µM.
Assay [5] shares this target. Conditions: at 1 µM.
Assay [6] concerns the target Protein kinase C beta type (Homo sapiens) (UniProt P05771). Conditions: at 0.1 µM.
Assay [7] has the same target. Conditions: at 1 µM.
Assay [8] concerns the target T2, Serine/threonine-protein kinase D1 (Homo sapiens) (UniProt Q15139).
T2 sequence (whole entry): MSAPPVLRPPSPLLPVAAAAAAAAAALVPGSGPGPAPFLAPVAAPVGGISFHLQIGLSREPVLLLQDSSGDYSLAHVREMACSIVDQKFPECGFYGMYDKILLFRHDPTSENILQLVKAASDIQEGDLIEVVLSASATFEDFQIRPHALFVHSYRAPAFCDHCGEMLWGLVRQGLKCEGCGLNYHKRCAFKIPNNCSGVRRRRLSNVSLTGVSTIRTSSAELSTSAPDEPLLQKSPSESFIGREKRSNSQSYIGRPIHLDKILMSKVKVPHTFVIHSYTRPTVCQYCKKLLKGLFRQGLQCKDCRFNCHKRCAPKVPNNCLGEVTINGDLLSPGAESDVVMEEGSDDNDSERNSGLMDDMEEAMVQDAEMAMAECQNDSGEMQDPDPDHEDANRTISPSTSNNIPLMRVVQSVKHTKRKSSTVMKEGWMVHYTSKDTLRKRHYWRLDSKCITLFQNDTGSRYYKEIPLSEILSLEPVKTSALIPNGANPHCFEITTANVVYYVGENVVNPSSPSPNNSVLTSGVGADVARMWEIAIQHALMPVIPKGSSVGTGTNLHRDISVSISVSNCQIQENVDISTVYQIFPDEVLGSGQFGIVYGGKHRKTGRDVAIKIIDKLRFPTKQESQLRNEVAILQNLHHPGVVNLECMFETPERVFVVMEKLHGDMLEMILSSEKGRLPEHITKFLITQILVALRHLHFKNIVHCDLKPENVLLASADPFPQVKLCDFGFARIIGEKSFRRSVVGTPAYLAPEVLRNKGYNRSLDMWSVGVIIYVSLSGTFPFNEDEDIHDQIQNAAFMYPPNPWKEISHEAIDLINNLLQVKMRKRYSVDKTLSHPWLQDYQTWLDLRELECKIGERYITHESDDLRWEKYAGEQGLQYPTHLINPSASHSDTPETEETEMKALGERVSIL
As to conditions: at 0.1 µM.

For assay [9], the target named is T2, Serine/threonine-protein kinase D1 (Homo sapiens). Conditions: at 1 µM.
The target in assay [10] is T3, Serine/threonine-protein kinase D2 (Homo sapiens) (UniProt Q9BZL6).
T3 sequence (whole entry): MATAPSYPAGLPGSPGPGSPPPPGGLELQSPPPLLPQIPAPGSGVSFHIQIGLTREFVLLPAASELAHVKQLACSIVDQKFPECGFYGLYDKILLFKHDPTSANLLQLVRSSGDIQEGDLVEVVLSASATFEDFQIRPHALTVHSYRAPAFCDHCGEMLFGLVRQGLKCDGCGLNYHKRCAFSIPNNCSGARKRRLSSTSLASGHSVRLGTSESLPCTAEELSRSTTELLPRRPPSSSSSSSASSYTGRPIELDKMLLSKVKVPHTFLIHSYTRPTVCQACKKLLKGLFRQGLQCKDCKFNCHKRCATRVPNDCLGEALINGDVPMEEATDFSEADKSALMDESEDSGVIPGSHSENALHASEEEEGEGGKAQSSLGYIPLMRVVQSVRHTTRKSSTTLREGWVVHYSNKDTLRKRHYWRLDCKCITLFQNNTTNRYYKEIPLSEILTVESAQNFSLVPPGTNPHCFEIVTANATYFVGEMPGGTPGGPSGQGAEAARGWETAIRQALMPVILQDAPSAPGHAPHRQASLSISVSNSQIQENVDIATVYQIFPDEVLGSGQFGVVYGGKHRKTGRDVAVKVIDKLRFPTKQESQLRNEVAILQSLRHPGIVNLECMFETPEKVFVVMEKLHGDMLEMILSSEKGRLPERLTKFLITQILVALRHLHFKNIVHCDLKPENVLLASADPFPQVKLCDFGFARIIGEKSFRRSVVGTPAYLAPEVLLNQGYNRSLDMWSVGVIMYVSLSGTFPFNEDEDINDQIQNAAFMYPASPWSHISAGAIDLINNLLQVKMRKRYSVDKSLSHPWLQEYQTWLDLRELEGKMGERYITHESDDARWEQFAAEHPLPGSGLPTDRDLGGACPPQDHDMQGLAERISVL
As to conditions: at 0.1 µM.

Assay [11] concerns the target T3, Serine/threonine-protein kinase D2 (Homo sapiens). Conditions: at 1 µM.
Assay [12] addresses T4, Serine/threonine-protein kinase D3 (Homo sapiens) (UniProt O94806).
T4 sequence (whole entry): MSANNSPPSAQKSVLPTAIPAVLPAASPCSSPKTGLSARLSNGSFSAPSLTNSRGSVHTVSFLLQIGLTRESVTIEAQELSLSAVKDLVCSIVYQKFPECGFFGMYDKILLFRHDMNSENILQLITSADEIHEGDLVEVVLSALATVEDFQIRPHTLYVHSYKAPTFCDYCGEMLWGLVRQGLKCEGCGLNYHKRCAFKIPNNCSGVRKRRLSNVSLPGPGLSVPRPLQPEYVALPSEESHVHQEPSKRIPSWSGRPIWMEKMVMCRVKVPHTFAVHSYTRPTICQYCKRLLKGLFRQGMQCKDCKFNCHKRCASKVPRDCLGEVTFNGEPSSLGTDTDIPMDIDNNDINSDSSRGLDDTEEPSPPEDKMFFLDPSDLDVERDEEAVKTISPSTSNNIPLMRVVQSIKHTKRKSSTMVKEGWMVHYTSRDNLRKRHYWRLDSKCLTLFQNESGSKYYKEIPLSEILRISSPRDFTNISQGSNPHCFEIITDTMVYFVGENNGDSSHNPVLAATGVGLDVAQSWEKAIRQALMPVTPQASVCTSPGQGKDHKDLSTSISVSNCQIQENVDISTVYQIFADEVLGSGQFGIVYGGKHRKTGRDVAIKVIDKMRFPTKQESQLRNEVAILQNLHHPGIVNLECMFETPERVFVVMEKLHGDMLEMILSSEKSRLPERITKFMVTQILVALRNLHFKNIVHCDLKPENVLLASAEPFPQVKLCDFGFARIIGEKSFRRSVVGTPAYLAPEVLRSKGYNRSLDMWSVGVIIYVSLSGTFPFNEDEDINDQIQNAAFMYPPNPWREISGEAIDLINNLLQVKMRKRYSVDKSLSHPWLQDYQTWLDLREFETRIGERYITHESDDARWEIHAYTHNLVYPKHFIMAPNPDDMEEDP
Conditions: at 0.1 µM.

Assay [13] has as its target T4, Serine/threonine-protein kinase D3 (Homo sapiens). Conditions: at 1 µM.
Assay [14] addresses T5, cGMP-dependent protein kinase 1 (Homo sapiens) (UniProt Q13976).
T5 sequence (whole entry): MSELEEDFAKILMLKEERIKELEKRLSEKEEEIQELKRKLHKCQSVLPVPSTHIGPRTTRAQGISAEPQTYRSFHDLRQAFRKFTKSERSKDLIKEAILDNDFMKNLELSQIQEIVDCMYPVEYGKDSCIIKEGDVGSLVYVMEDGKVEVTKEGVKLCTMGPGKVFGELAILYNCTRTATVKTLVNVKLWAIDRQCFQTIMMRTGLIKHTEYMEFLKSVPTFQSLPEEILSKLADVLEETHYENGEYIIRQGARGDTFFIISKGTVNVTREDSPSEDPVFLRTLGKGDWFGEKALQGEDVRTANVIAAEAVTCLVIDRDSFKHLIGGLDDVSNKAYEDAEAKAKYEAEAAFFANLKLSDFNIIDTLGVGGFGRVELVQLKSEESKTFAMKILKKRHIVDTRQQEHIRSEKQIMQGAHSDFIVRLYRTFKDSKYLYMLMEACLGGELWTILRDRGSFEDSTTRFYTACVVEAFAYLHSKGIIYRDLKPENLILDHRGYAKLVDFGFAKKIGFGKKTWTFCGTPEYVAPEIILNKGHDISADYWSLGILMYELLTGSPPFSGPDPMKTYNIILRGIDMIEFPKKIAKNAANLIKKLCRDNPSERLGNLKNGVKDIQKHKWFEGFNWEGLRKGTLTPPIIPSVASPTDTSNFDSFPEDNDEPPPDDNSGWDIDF
Conditions: at 0.1 µM.

The target in assay [15] is T5, cGMP-dependent protein kinase 1 (Homo sapiens). As to conditions: at 1 µM.
Assay [16] concerns the target T6, cGMP-dependent protein kinase 2 (Homo sapiens) (UniProt Q13237).
T6 sequence (whole entry): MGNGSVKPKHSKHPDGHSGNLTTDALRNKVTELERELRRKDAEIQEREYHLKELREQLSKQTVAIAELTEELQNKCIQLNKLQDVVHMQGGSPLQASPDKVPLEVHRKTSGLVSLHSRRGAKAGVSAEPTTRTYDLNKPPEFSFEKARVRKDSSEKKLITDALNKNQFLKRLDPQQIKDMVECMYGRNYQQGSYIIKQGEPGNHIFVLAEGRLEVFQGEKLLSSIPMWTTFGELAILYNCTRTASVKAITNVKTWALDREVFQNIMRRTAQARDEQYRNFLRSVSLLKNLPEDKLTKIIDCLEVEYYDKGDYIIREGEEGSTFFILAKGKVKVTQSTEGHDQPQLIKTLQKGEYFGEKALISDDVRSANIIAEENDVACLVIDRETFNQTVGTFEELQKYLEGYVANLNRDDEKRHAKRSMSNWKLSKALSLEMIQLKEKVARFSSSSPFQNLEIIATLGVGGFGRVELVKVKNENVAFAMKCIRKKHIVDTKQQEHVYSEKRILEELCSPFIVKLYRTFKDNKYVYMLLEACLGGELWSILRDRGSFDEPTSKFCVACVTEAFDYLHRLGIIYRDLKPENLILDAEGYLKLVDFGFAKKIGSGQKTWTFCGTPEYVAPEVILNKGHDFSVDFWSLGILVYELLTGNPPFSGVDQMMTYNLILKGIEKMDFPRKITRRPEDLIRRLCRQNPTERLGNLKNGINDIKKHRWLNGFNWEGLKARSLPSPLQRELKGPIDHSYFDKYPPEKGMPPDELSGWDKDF
Conditions: at 0.1 µM.

Assay [17] has as its target T6, cGMP-dependent protein kinase 2 (Homo sapiens). As to conditions: at 1 µM.
Assay [18] has as its target T7, cAMP-dependent protein kinase catalytic subunit PRKX (Homo sapiens) (UniProt P51817).
T7 sequence (whole entry): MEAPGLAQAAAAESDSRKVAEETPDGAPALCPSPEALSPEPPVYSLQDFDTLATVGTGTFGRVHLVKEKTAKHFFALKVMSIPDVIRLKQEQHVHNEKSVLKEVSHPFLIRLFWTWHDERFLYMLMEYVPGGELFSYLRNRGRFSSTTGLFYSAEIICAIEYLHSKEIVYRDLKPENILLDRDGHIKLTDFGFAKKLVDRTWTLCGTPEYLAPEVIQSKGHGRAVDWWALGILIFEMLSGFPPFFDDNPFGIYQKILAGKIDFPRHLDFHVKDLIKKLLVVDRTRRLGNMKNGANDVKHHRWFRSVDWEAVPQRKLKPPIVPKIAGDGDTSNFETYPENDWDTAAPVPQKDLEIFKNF
Conditions: at 0.1 µM.

The target of assay [19] is T7, cAMP-dependent protein kinase catalytic subunit PRKX (Homo sapiens). As to conditions: at 1 µM.
Assay [20] has as its target Rho-associated protein kinase 1 (Homo sapiens) (UniProt Q13464). As to conditions: at 0.1 µM.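 Further: values are mean percent inhibition of ROCK1.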

Protein kinase C beta type (Homo sapiens), sequence (P05771 2-671 limits assumed): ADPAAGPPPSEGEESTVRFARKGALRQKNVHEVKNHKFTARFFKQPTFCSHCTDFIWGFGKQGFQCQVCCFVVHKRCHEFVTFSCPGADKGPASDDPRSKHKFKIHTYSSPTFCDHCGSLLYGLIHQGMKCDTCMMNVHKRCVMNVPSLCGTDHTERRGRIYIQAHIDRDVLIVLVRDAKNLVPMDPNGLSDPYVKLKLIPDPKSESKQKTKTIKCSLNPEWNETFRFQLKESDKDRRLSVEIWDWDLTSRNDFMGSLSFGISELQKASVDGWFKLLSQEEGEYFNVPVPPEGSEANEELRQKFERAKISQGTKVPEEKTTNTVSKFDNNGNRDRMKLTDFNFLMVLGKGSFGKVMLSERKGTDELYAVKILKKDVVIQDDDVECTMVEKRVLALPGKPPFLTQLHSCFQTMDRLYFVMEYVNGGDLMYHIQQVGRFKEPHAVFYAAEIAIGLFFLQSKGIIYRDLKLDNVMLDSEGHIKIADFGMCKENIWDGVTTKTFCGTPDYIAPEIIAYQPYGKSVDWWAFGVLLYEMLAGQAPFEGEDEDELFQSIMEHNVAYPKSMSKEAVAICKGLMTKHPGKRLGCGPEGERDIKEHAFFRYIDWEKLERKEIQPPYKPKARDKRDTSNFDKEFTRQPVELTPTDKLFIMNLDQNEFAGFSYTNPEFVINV
Protein kinase C theta type (Homo sapiens), sequence (Q04759 whole entry, looked up): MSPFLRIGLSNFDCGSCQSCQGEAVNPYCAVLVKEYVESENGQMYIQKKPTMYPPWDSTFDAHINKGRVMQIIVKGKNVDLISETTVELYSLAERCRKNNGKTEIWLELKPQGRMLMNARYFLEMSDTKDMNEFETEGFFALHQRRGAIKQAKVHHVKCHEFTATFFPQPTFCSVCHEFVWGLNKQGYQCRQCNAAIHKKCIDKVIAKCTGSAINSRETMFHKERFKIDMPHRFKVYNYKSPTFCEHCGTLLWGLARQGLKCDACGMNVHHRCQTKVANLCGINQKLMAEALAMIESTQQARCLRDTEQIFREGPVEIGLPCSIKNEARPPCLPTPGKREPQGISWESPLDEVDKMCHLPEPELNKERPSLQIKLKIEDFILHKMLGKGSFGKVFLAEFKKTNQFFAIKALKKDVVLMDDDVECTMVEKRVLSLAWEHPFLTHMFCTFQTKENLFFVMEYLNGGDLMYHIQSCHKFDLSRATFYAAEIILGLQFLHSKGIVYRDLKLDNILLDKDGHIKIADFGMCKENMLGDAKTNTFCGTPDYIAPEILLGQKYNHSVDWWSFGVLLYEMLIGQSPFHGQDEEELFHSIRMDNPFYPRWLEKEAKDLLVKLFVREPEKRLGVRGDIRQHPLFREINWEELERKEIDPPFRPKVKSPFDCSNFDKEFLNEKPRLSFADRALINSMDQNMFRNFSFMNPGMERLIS
Rho-associated protein kinase 1 (Homo sapiens), sequence (Q13464 2-1354 limits assumed): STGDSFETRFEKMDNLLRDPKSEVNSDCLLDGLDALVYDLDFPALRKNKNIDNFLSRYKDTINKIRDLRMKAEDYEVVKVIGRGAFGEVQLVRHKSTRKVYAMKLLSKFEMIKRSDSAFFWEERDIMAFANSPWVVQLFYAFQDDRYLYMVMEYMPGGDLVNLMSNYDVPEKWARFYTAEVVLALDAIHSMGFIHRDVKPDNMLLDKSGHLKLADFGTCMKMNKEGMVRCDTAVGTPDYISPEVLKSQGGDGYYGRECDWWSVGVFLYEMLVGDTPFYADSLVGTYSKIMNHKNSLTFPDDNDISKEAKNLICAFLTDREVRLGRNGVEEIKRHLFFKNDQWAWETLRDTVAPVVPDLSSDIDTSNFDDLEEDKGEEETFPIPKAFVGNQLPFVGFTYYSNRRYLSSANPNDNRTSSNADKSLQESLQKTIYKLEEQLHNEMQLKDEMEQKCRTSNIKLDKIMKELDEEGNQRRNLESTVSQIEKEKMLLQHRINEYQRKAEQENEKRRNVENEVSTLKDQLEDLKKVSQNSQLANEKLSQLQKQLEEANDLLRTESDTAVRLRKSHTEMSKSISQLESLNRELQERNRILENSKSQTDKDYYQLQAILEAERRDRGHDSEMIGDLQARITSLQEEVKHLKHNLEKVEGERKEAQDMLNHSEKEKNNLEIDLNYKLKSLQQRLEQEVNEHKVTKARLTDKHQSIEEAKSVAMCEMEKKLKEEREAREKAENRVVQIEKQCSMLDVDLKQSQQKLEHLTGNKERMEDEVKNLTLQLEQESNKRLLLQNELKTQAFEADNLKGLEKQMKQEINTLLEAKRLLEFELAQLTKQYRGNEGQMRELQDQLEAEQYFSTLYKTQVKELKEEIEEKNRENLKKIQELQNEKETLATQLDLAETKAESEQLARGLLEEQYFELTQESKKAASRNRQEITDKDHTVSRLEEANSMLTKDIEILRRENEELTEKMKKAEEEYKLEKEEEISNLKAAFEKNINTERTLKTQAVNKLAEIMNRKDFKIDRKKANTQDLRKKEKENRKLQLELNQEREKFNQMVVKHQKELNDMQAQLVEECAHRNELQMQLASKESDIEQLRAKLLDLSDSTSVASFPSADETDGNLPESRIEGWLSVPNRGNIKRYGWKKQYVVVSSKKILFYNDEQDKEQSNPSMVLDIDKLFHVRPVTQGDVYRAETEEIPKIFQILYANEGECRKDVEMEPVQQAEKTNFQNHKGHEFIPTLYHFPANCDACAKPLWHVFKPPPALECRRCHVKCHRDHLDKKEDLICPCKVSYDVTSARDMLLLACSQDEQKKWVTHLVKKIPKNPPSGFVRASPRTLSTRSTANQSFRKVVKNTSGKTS

Turning to `O=S(=O)(CCNCc1ccc(-c2ccc3ncnc(Nc4ccc(OCc5cccc(F)c5)c(Cl)c4)c3c2)o1)c1ccccc1`, the inhibition was 6.38% in assay [1]; 4.15% in assay [2]; 4.31% in assay [3]; 2.33% in assay [4]; 2.85% in assay [5]; 2.03% in [6]. Moreover, the inhibition worked out at 2.6% in assay [7]; 5.17% in [8]; 7.32% in assay [9]; 5.52% in [10]; 4.53% in assay [11]; 5.12% in assay [12]. The inhibition in [13] is 5.2%; in [14] it was 4.89%; in assay [15], 3.93%; in assay [16], 3.34%; in assay [17] it was 3.34%; in assay [18], 2.74%. Further, the values for the inhibition in [19] and in assay [20] were 2.77% and 2.37%, respectively.
`CN1CCC(n2cnc(-c3ccc(F)cc3)c2-c2ccnc(N)n2)CC1`: the inhibition in assay [1] came to 8.99%; in [2] it was 0.59%; in [3], 0.68%; in assay [4], 1.72%; in assay [5], 3.61%; in assay [6], 2.83%. The inhibition worked out at 12.3% in assay [7]; 4.67% in [8]; 26.3% in assay [9]; 3.25% in assay [10]; 16.4% in assay [11]; 2.68% in assay [12]. The inhibition in assay [13] worked out at 17.3%; in assay [14], 0.5%; in assay [15] it was 9.09%; in [16], 2.99%; in assay [17], 30.7%; in assay [18], 0.51%. Further, the inhibition was 1.95% in assay [19] and -0.08% in [20].
